Results published in PubChem BioAssay AID1490 (National Center for Advancing Translational Sciences (NCATS), 2009).
The whole screen tested about 310,000 compounds, of which about 11,000 (3.5%) were called active. Not shown: some 4% with an inconclusive outcome. Calls follow the shape of the dose curve; as a rule, active = well fitted inhibition curve with a large enough effect; inconclusive = small, poorly fitted or top-dose-only effect, or another doubt; inactive = no such curve, though single readings can be large or run the other way. The list comes from a sample in which actives are over-represented; it also holds similar structures and randomly drawn compounds.

These molecules were tested against 4'-phosphopantetheinyl transferase ffp (Bacillus subtilis) (UniProt Q9F4F7) (assay: qHTS Assay for Inhibitors of Bacillus subtilis Sfp phosphopantetheinyl transferase (PPTase)). Conditions: Biochemical Sfp PPTase activity.
Source text: Assay Submitter: Michael Burkart, University of California, San Diego
Screening Center PI: Austin, C.P.
Screening Center: NIH Chemical Genomics Center [NCGC]
The covalent attachment of a phosphopantetheinyl (4'-PP) arm to a variety of synthases and other proteins is a key posttranslational protein modification. The 4'-PP is installed on the proteins post-translationally from coenzyme A (CoA) on a conserved serine residue by action of phosphopantetheinyl transferase (PPTase) enzymes. Phosphopantetheinylation is essential for synthase activity, and removal of the PPTase gene precludes natural product synthesis in microorganisms, or in the case of fatty acid biosynthesis, renders the organism unviable. PPTase enzymes belong to a distinct structural superfamily. Within bacteria, these enzymes are grouped into two classes based upon primary structure, the AcpS-Type and Sfp-Type PPTases.
Sfp-type PPTases, corresponding to an activator of surfactin production in Bacillus subtilis, are responsible for modifying type I polyketide and nonribosomal peptide synthases of prokaryotes. Sfp-type PPTases are responsible for the activation of a variety of pathogen-associated virulence factors. Among these compounds are toxins such as mycolactone from Mycobacterium ulcerans, siderophores such as vibriobactin from Vibrio cholerae or mycobactin from Mycobacterium tuberculosis, as well as the mycolic acids which form the waxy cell wall of Mycobacteria. The biosyntheses of these natural products are considered attractive targets for drug design.
In search of small molecule Sfp-PPTase inhibitors, a fluorescence quenching assay was developed for detection of Bacillus subtilis Sfp-PPTase enzymatic activity in a miniaturized high-throughput format. The consensus ybbr acceptor peptide […] was N-terminally labeled with Black Hole Quencher-2 (BHQ-2) and used in combination with rhodamine-labeled coenzyme A as a co-substrate.
Inhibition of Sfp-PPTase was detected by recording the fluorescence intensity change over a 30-minute reaction period at a 525 nm excitation and 598 nm emission. Reagents were supplied by Michael Burkart and Timothy Foley, University of California at San Diego.
This BioAssay deposition is for validation of the developed Sfp-PPtase assay.
Assay Buffer: 50 mM Hepes-Na pH 7.6, 10 mM MgCl2, 0.01% Nonidet P-40, and 0.01% BSA.
3 uL of Sfp-PPTase enzyme (final concentration 15 nM) and 1 uL of substrate mixture (final concentration for rhodamine-CoA and BHQ-2-YbbR 5 uM and 12.5 uM, respectively) dispensed in columns 1, 2, 5 - 48. Columns 1 and 2 used to generate neutral control (uninhibited reaction)
Three uL of reagents, consisting of buffer (in columns 3 and 4 as negative control) and Sfp-PPTase (in columns 1, 2, 5 - 48) were dispensed into 1,536-well Greiner black solid bottom plate. Compounds (23 nL) were transferred via Kalypsys pintool equipped with 1,536-pin array. The plate was incubated for 15 min at room temperature, followed by the addition of 1 uL substrate to start the reaction. The plate was then centrifuged at 1000 rpm for 15 seconds, and the fluorescence intensity recorded on a ViewLux High-throughput CCD imager (Perkin-Elmer) using standard BODIPY optics (525 nm excitation and 598 nm emission). The plate was then incubated for 30 minutes, and a second read on the ViewLux was performed. The fluorescence intensity difference over the 30-minute period was used to calculate the respective reaction rate for each well.
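Also: the enzyme is Sfp with the accession as filed and its product quenches rhodamine fluorescence.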
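For largest response in the series, negative = inhibition in this document: 0% = enzyme reaction without inhibitor and -100% = no enzyme wells.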
Potency is read from the fitted curve at half-maximal effect.

Compound | largest response in the series, negative = inhibition | Potency
O=C(c1ccncc1)N1CCC2(CCCN(C(c3ccccc3)c3ccccc3)C2)CC1 | -0.961% (inactive) | 
CC(=O)Nc1ccc(S(=O)(=O)Nc2cc(C)cn(Cc3ccc(C)cc3)c2=O)cc1 | 1.38% (inactive) | 
COc1ccc(C(=O)NC2CC2)cc1OC1CCN(C/C=C/c2ccccc2)CC1 | 8.51% (inactive) | 
Cc1cccc(-n2c(N)c(C(=O)N3CCN(C)CC3)sc2=S)c1 |  | 3.55 µM (active)
Cc1ccc(OC(=O)c2c(C)nn(-c3ccccc3)c2C)cc1 | -5.58% (inactive) | 
O=C(NCc1ccco1)c1ccc([N+](=O)[O-])cc1Cl | 22.8% (inactive) | 
CC(C)Cn1c(=O)c2ccccc2n2c(CCC(=O)NCc3ccccn3)nnc12 | 15.4% (inactive) | 
O=c1cc(-c2ccc(O)c(O)c2)oc2cccc(O)c12 | -4.56% (inactive) | 
O=C(CNC(=O)C1COc2ccccc2O1)N/N=C/c1cc(Br)c(O)c(Br)c1 (stereo not drawn) | 1.24% (inactive) | 
CSC(=S)N/N=C/c1c[nH]c2ccccc12 | 7.95% (inactive) | 
NC(N)=N/N=C/c1ccc(OCc2ccc(Cl)cc2Cl)cc1 |  | 31.6 µM (active)
S=c1ccc2ccccc2[nH]1 | -21.1% (inactive) | 
CCCCn1c(N)c(N(CCOC)C(=O)c2oc3ccc(OC)cc3c2C)c(=O)[nH]c1=O | 15.3% (inactive) | 
CCCOc1cccc(C(=O)NCCCNC(=O)c2cccnc2)c1 | 1.7% (inactive) | 
COc1ccc(C)cc1NC(=O)CN(C)S(=O)(=O)c1ccc2c(c1)n(C)c(=O)c(=O)n2C | 13.5% (inactive) | 
O=C(Nc1ccc(NC(=O)c2cccs2)cc1)c1ccc2ccccc2c1 | -1.36% (inactive) | 
COC(=O)c1ccc(CSc2ccc3nnc(-c4ccccc4)n3n2)o1 |  | 70.8 µM (active)
COc1ccc(N2CCN(Cc3ccc(Br)s3)CC2)cc1 |  | 39.8 µM (active)
CCOC(OCC)OCC | -10.1% (inactive) | 
N#C/C(=C\c1ccc(N2CCOCC2)o1)C(=O)N1CCOCC1 | -13.7% (inactive) | 
Cc1cc(F)ccc1NC(=S)NCCc1ccccc1 | 0.31% (inactive) | 
CCC(c1nnnn1Cc1ccccc1)N(Cc1cc2cc(OC)ccc2[nH]c1=O)CC1CCCO1 (stereo not drawn) | -86% (inactive) | 
CCOC(=O)c1sc(NC(=O)c2sc(C)nc2C)nc1C | 11.7% (inactive) | 
COC(=O)CN1C(=O)[C@H]2[C@@H](C3CC3)N3C(=O)CN(Cc4ccc(-c5ccccc5)cc4)C(=O)[C@@]3(Cc3ccccc3)[C@H]2C1=O | 13% (inactive) | 

Compound | largest response in the series, negative = inhibition | Potency
CCN(CC)S(=O)(=O)c1ccc(C(=O)N2CCN(C3=NS(=O)(=O)c4ccccc43)CC2)cc1 | 14.9% (inactive) | 
Nc1ccc(Nc2ccccc2)cc1 |  | 56.2 µM (active)
Cc1cc(C)cc(NC(=S)NCCCN2CCOCC2)c1 | 3.01% (inactive) | 
Cc1ccc(C)c(NC(=S)NNC(=O)c2csc(C)c2)c1 | 9.77% (inactive) | 
O=C(c1cc(C(=O)N2CCN(c3ccc(F)cc3)CC2)cc([N+](=O)[O-])c1)N1CCN(c2ccc(F)cc2)CC1 | 21.7% (inactive) | 
CN(CCC1CCOCC1)C(=O)CC1C(=O)NCCN1Cc1cccc(F)c1 (stereo not drawn) | 18.8% (inactive) | 
CCOC(=O)c1sc2nc(CSc3ccccc3)[nH]c(=O)c2c1C | 1.58% (inactive) | 
CCCN1CCC(=O)N(C(CSc2ccc(OC)cc2)Cc2ccccc2)CC1 (stereo not drawn) | -7.33% (inactive) | 
O=C(Nc1cccc(Cl)c1)OCc1ccccn1 | 3.07% (inactive) | 
CN(Cc1ccco1)c1ncncc1-c1ccoc1 |  | 79.4 µM (active)
CC(C)(C)c1cc(C(=O)NCc2cccnc2)ccn1 | -7% (inactive) | 
CN(C)S(=O)(=O)c1cccc(-c2nn(-c3ccccc3)cc2/C=C2\SC(=S)N(CC(=O)O)C2=O)c1 |  | 56.2 µM (active)
COc1ccc(N(C(=O)c2cccnc2)S(=O)(=O)c2ccc3c(c2)n(C)c(=O)n3C)cc1 | 20.5% (inactive) | 
Cc1ccc(-n2c(SCC(=O)NCCC3=CCCCC3)nc3n[nH]c(C)c3c2=N)cc1Cl | 14.5% (inactive) | 
C#CCC(C(=O)OC)(C(=O)OC)C(C[N+](=O)[O-])c1ccccc1 (stereo not drawn) | -5.44% (inactive) | 
Cc1coc2c1c(C)cc1oc(=O)c(CC(=O)NCC(=O)N[C@H](C(=O)O)C(C)C)c(C)c12 | 1.89% (inactive) | 
O=c1[nH]c(-c2ccccc2)c(-c2ccccc2)[nH]1 | 2.86% (inactive) | 
COc1ccc(N2C(=O)C(Cc3ccccc3)NC2=S)cc1 (stereo not drawn) | 6.01% (inactive) | 
Cc1ccc(NC(=O)c2cc(-c3ccccc3O)n[nH]2)cc1C | 13.9% (inactive) | 
Cc1ccc(Cc2nc(-c3cccc(C)c3)no2)cc1 | 12.9% (inactive) | 
CN(C)c1nc(NN)nc(Nc2ccc(F)cc2)n1 | -5.52% (inactive) | 
COc1ccccc1-n1cn[nH]c1=S | -24.2% (inactive) | 
CCCCn1c(=S)[nH]c2ccccc2c1=O | 8.99% (inactive) | 
FC(F)(F)c1nnc2c3ccccc3c(Cl)nn12 | 10.4% (inactive) | 

Compound | largest response in the series, negative = inhibition | Potency
CC(=O)N1CCCc2cc(S(=O)(=O)N3CCCC(C(=O)N4CCN(c5cccc(Cl)c5)CC4)C3)ccc21 (stereo not drawn) | -7.31% (inactive) | 
COc1ccc(C(=O)NN2C(=O)C3C(c4ccccc4)C=CC(c4ccccc4)C3C2=O)cc1 (stereo not drawn) | 33.4% (inactive) | 
O=C(CCCN1C(=O)/C(=C\c2ccco2)SC1=S)Nc1cccc2ccccc12 |  | 56.2 µM (active)
C=CCn1c(SCC(=O)Nc2nc3ccccc3s2)nnc1-c1ccccc1O | -3.27% (inactive) | 
CN(C(=O)COC(=O)c1cc(-c2ccco2)nc2ccccc12)C1CCS(=O)(=O)C1 (stereo not drawn) |  | 28.2 µM (active)
Fc1ccc(OCc2nn3c(Cn4nnc5ccccc54)nnc3s2)cc1 |  | 15.8 µM (active)
CCC(c1nnnn1Cc1ccco1)N(Cc1cc2cc(OC)ccc2[nH]c1=O)C1CCCCC1 (stereo not drawn) |  | 3.55 µM (active)
CCOc1ccc(Nc2nc(Cc3nnc(SCC(=O)NC4CCCC4)n3C)cs2)cc1 |  | 89.1 µM (active)
COc1ccc(NC(=O)CSc2nc(SC)ns2)c(OC)c1 | 8.6% (inactive) | 
Cc1c(CC(=O)NCC(=O)NCC(=O)O)c(=O)oc2cc3oc4c(c3cc12)CCCC4 | -20.1% (inactive) | 
COC(=O)C(CC(=O)Nc1cc(C)ccc1C)Nc1ccccc1OC (stereo not drawn) | 28.6% (inactive) | 
O=C(CN1CCN(c2cccc(Cl)c2)CC1)Nc1ccc(S(=O)(=O)N2CCOCC2)cc1 | 13% (inactive) | 
Cc1ccc(-c2ccc(/C=N/NC(=O)CN3CCOCC3)o2)cc1[N+](=O)[O-] |  | 50.1 µM (active)
COCCCNC(=S)NC(=O)c1ccccc1 | 8.58% (inactive) | 
CC1CC(C)CN(CCCNC(=O)Cn2ncc3c([nH]c4ccccc43)c2=O)C1 (stereo not drawn) | 5.5% (inactive) | 
O=C(N/N=C/c1ccccn1)C12CC3CC(CC(C3)C1)C2 | -35% (inactive) | 
Cc1nc2ccc(S(=O)(=O)N(C)CC(=O)NC(C)c3ccccc3)cc2s1 (stereo not drawn) | 10.4% (inactive) | 
CC(C)(C)c1ccc(C(=O)N2CCC(C(=O)N3CCCCC3)CC2)cc1 | 4.51% (inactive) | 
Cc1nn(C)c(Oc2ccccc2)c1[N+](=O)[O-] | 4.16% (inactive) | 
COC(=O)c1[nH]c2cccc(C)c2c1NC(=O)CN1CCCc2ccccc21 | -4.7% (inactive) | 
S=C(c1ccccc1)N1CCCC1 | 9.23% (inactive) | 
Cn1c(SCC(=O)N2CCCCC2)nc2c(c1=O)SCC2 | 15.7% (inactive) | 
COC(=O)c1cccc(N(CC(=O)NCC2CCCO2)C(=O)CCC(=O)Nc2cc(C)on2)c1 (stereo not drawn) | -5.12% (inactive) | 
Cc1ccc(-n2c(N)c(C(=O)N3CCOCC3)sc2=S)c(C)c1 |  | 28.2 µM (active)

Compound | largest response in the series, negative = inhibition | Potency
CSc1nc2ccc(S(=O)(=O)N3CCc4ccccc43)cc2s1 | 7.95% (inactive) | 
CCCCCCC(=O)N(O)C1CC(=O)N(c2ccccc2)C1=O (stereo not drawn) |  | 7.08 µM (active)
CC1(C)Cc2ccccc2-c2[nH]c(=S)[nH]c(=O)c21 | 2.54% (inactive) | 
CC1=CCC2C(=O)N(c3cccc(C(=O)NC(C)c4ccccc4)c3)C(=O)C2C1 (stereo not drawn) | 5.16% (inactive) | 
CCc1ccccc1NC(=O)c1ccc2c(c1)CCN2S(C)(=O)=O | 10.6% (inactive) | 
O=C1OC2(CCCCC2)CC2=C1C1O[C@](c3ccsc3)(Cc3ccccc31)O2 | -2.9% (inactive) | 
Cc1ccc(-n2c(C)nnc2SCC(=O)NC2CC2)cc1 | 4.57% (inactive) | 
CC(C)C[C@H]1CN=C(Nc2ccccc2)N1CC1CCCCC1 | 6.04% (inactive) | 
CSc1nnc2ccc(-c3ccc(C)cc3)nn12 | 4.27% (inactive) | 
O=C(NCc1ccccn1)c1cc(Br)ccc1Cl | -2.95% (inactive) | 
Cc1nn(-c2ccccc2)c2c1c(C)c(CCC(=O)NCC1CCCO1)c(=O)n2C (stereo not drawn) | 20.2% (inactive) | 
Nn1cnnc1N/N=C/c1cc([N+](=O)[O-])c(Cl)cc1Cl |  | 50.1 µM (active)
COc1cc(C)cc(CN2CCC(Cc3ccccc3)CC2)c1O | 15.6% (inactive) | 
CC(C)(C)NCC(O)COc1cccc2[nH]c(=O)[nH]c12 (stereo not drawn) | 6.07% (inactive) | 
CCC(C)NC(=O)C1c2ccccc2C(=O)N1Cc1ccccc1 (stereo not drawn) | 0.907% (inactive) | 
C=CCOc1ccc(/C=C2\SC(=S)N(CCC(=O)O)C2=O)cc1 | 6.13% (inactive) | 
CC(=O)NC(C)c1nc2ccccc2n1Cc1ccccc1F (stereo not drawn) | 11% (inactive) | 
COc1cc(OC)c(OC)cc1CN1CCN(C(=O)c2cccc3ccccc23)CC1 | -29.2% (inactive) | 
CCOC(=O)c1sc(=S)n(-c2cccc(OC)c2)c1N |  | 39.8 µM (active)
CC(=O)N1CCN(c2ccccc2NC(=S)NC(=O)c2cc3ccccc3o2)CC1 | 7.22% (inactive) | 
COc1ccc(C(C(=O)NC2CCCC2)N(CCCO)C(=O)Cn2nnc(-c3ccc(C)o3)n2)cc1 (stereo not drawn) | 1.56% (inactive) | 
